Screening data as filed in PubChem BioAssay.
AMA1-RON2 inh: AMA1-RON2 (P. falciparum) interaction inhibition; AlphaScreen AMA1-biotinylated RON2 peptide binding; Potency, µM (top dose mostly 58.2 µM), hits mostly inhibitors; 360,000 compounds, 0.2% hits; AID 720542; also: nearly all actives have a fitted effect of over 45% in size
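AMA1 (3D7) with his tag at 25 nM final met compounds first, then biotinylated RON2 peptide at 25 nM; detection used donor plus acceptor beads, 10 µg/mL apiece, read by AlphaScreen after 30 min at room temperature.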
AmpC inh no detg: blocks E. coli AmpC beta-lactamase in detergent-free assay; AmpC nitrocefin hydrolysis, absorbance 480 nm, 0.0001% Triton; Potency, µM (top dose mostly 57.1 µM), usual class: inhibitors; P00811; 330,000 compounds, 0.52% hits; AID 485341; also: nearly all actives have a fitted effect of over 20% in size
Target sequence (P00811 whole entry, looked up): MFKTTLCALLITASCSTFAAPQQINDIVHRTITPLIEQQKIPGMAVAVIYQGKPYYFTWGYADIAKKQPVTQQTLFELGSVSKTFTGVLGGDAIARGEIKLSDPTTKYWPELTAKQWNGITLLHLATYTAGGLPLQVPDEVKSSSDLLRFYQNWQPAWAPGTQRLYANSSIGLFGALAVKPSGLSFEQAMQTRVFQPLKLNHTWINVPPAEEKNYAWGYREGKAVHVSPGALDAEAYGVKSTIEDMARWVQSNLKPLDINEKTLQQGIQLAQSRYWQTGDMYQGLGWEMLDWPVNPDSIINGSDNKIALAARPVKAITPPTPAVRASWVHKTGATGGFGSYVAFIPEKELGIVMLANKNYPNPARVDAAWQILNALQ
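20 mM phosphate pH 7.0 + 0.01% (detergent screen) or 0.0001% Triton X-100; 5.3 nM AmpC reagent; cpd preinc 15 min RT; nitrocefin (800 uM stock) to start; A480 q20 s × 4 min; Activity was normalised to no-enzyme and no-compound control wells.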
AmpC detergent: inhibitors of E. coli AmpC beta-lactamase with detergent; 370,000 compounds, 0.041% hits; AmpC hydrolysis of nitrocefin, absorbance 480 nm, 0.01% Triton; P00811; Potency, µM (top dose mostly 114 µM), most hits filed as inhibitors; also: nearly all actives have a fitted effect of over 25% in size
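20 mM phosphate pH 7.0 + 0.01% (detergent screen) or 0.0001% Triton X-100; 5.3 nM AmpC reagent; cpd preinc 15 min RT; nitrocefin (800 uM stock) to start; A480 q20 s × 4 min; Activity was normalised to no-enzyme and no-compound control wells.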
CHX counter: affects cycloheximide protein synthesis inhibition readout, counter-screen | cell reporter, cycloheximide protein synthesis inhibition counterscreen | max response, % | 300,000 compounds, 12% hits; in the data active = max response mostly above about 13%, no sharp cut-off; inactive = mostly below about 14%; also: read at 38.3 µM for the half of the compounds with a filed dose
SARS PLpro yeast: blocks SARS-CoV papain-like protease in a yeast assay. S. cerevisiae expressing SARS-CoV PLpro, growth rescue. Potency, µM (doses to about 32.9 µM), hits mostly activators. 330,000 compounds, 0.19% hits; calls by dose curve; also: nearly all actives have a fitted effect of over 55% in size
Shiga toxin inh: inhibitors of Shiga toxin in Vero cells; inhibition, % at 38.7 µM; AID 2315; Vero cells, Shiga toxin protein synthesis inhibition reporter; 290,000 compounds, 9.2% hits; in the data active = inhibition mostly above about 28%, no sharp cut-off; inactive = mostly below about 43%
Each line names hits and unclear results; the compound was inactive in the other large screens; ! = not confirmed by another sample. This is one part of a sample in which hits are shown more often than they occur. Unless noted, calls follow the shape of the dose curve; as a rule, active = well fitted curve in the direction sought with a large enough effect; inconclusive = small, poorly fitted or top-dose-only effect, or another doubt; inactive = no such curve, though single readings can be large; an effect the other way counts as inactive or inconclusive.

C(=C\c1ccccc1)/C=N/Nc1nc2ccccc2[nH]1	CHX counter 27, Shiga toxin inh 89
Cc1ccc(NNC(=O)c2cc(C(C)(C)C)nn2Cc2ccccc2)cc1	AMA1-RON2 inh inconclusive
CCOC(=O)C1(Cc2cccc(Cl)c2)CCCN(C(=O)CCOC)C1 (centres undefined)	CHX counter 12.6
c1ccc(-c2noc(-c3ccccc3-c3ccccc3)n2)cc1	none
O=C(O)c1ccc(Cl)c(S(=O)(=O)N2CCC(Cc3ccccc3)CC2)c1	none
O=C(CSc1ccccc1)Nc1ccc(C(=O)Nc2ccc(O)cc2)cc1	none
Cc1ccc(C)c(OCCC(=O)OCC(=O)NC2CCS(=O)(=O)C2)c1 (centres undefined)	none (no result: CHX counter, Shiga toxin inh)
CC(C)N(C(=O)[C@H]1C[C@H](CC(=O)NCC23CC4CC(CC(C4)C2)C3)C(=O)N2CCc3c([nH]c4ccc(Cl)cc34)[C@]12C)C(C)C	none (no result: AmpC detergent, CHX counter, Shiga toxin inh)
C/C(CC(=O)N1CCN(C=O)CC1)=N\NC(=O)c1cc2ccccc2cc1O	SARS PLpro yeast 14µM
CC(C)C[C@H](NC(=O)[C@H](Cc1ccccc1)C[C@@H](O)[C@H](Cc1ccccc1)NC(=O)OC(C)(C)C)C(=O)N[C@@H](Cc1ccccc1)C(N)=O	none (no result: AMA1-RON2 inh, AmpC inh no detg, AmpC detergent, SARS PLpro yeast)
COC(=O)C1C(O)=C(C=NC2CCCCC2)C(=O)CC1(C)C (centres undefined)	AmpC detergent inconclusive
CCOc1ccc(C(=O)NCCc2cnc[nH]2)cc1	none
CCOc1ccc(-n2c(SCC(N)=O)nnc2-c2cccnc2)cc1	AMA1-RON2 inh inconclusive
CCc1ccc(-n2nc(CO)c(C(=O)NCc3cccnc3)n2)cc1	none (no result: AMA1-RON2 inh, AmpC inh no detg, CHX counter, SARS PLpro yeast, Shiga toxin inh)
CCNC(=O)CN(c1ccc(F)cc1)S(=O)(=O)c1ccc2c(c1)OCCO2	none
Oc1c(CNc2ccccc2)cc(COCc2ccccc2)c2cccnc12	AmpC detergent inconclusive, SARS PLpro yeast 4.5µM! (no result: AMA1-RON2 inh, CHX counter, Shiga toxin inh)
COc1ccccc1OCC(=O)N/N=C/c1cccc2cccnc12	none
c1ccc(-c2nc3ccccc3s2)nc1	CHX counter 61, Shiga toxin inh 76
CC1(C)Cc2nc3oc4c(=O)n(CC(=O)Nc5ccccc5)cnc4c3cc2CO1	AmpC detergent inconclusive
CCCCOC(=O)c1ccc(NC(=O)c2cnccn2)cc1	AmpC detergent inconclusive
CSc1ccccc1C(=O)Nc1ccc2c(c1)OCO2	CHX counter 23, Shiga toxin inh 26
COc1ccc(OC)c(N=C(N)N=C(N)N)c1	none
COc1ccccc1-n1cc(-c2ccc(Br)cc2)[nH]c1=S	CHX counter 17
COc1ccc(NC(=O)c2ccccc2F)cc1Cl	CHX counter 29, Shiga toxin inh 35
Cc1ccc(C2=C(O)c3ccccc3C(=O)C2=O)cc1	none
Cc1c2ccncc2c(C)c2c1[nH]c1ccccc12	none
CC(C)C(=O)Nc1ccccc1C(=O)OCC(=O)c1ccc2c(c1)OCCO2	AmpC detergent inconclusive, CHX counter 38, Shiga toxin inh 64
Cc1ccc(C2C3C(=O)N(c4ccccc4)C(=O)C3N3CCCN23)cc1 (centres undefined)	CHX counter 28.3
Cc1ccc(C2NC(=O)c3c(sc4c3CCN(C)C4)N2)s1 (centres undefined)	CHX counter 33, Shiga toxin inh 67
COc1cc(Cl)ccc1OCc1cc(C(=O)N2CCCCCCC2)no1	CHX counter 43, Shiga toxin inh 84
CCOC(=O)c1sc(NC(=O)Nc2ccc(Cl)cc2)nc1C	AmpC detergent inconclusive, CHX counter 43, Shiga toxin inh 72
COc1cc(OC)cc(C(=O)Nc2nc3ccccc3[nH]2)c1	CHX counter 58.7, Shiga toxin inh 128.6
COc1ccc(C)c2sc(=NC(=O)c3ccc(C(C)=O)cc3)n(C)c12	CHX counter 38.0, Shiga toxin inh 66.7
COc1ccc(-c2cc(C(=O)N3CCN(c4ccccc4)CC3)no2)cc1	AMA1-RON2 inh inconclusive, CHX counter 37.0, Shiga toxin inh 93.3
CN(c1cccc(NC(=O)c2cccc([N+](=O)[O-])c2)c1)S(C)(=O)=O	CHX counter 27, SARS PLpro yeast inconclusive
CCOc1ccc(OCC(=O)Nc2nccs2)cc1	none
CCOC(=O)Nc1ccc2c(c1)nc(CN1CCN(C(C)=O)CC1)n2C	AmpC detergent inconclusive
CCOc1ccccc1/C=C/c1nc2ccccc2[nH]c1=O	CHX counter 13.4
Nc1ncc(Br)cc1N=Cc1ccccc1	CHX counter 75, Shiga toxin inh 27
CC(=O)N1c2ccc(S(=O)(=O)NCC3CCC(C(=O)Nc4ccc(C)c(C)c4)CC3)cc2CC1C (centres undefined)	none (no result: AMA1-RON2 inh, AmpC inh no detg, CHX counter, SARS PLpro yeast, Shiga toxin inh)
S=c1[nH]nc(-c2ccncc2)n1CC1CCCO1 (centres undefined)	none
COc1ccc(C/C(C)=N/NC(=S)Nc2ccc(Cl)cc2)cc1	none
CCOC(=O)CCCn1ncn2c(cc3occc32)c1=O	CHX counter 54.6
CCCCOC(=O)c1ccc(S(N)(=O)=O)o1	CHX counter 11
COCCN1Cc2cc(=O)n3c([nH]c4ccccc43)c2C1=N	CHX counter 22
Cc1ccc(NP(=O)(c2ccccc2)c2nc3ccccc3s2)cc1 (centres undefined)	CHX counter 31.5, Shiga toxin inh 62.2
CCOc1ccc(-c2cn(-c3ccc(OC)cc3)c(SC)n2)cc1	AMA1-RON2 inh inconclusive, CHX counter 68.4, Shiga toxin inh 113.3
CCOC(=O)CC(=O)CSc1nc(-c2cccnc2)ccc1C#N	CHX counter 14
CCCCN1C(=O)N(c2nnc(C(C)(C)C)s2)C(O)C1c1ccc(C)cc1 (centres undefined)	CHX counter 17
CN(C)n1cnc2ccsc2c1=O	none
CCCCn1c(=O)c(C=Nc2ccc(Cl)cc2)c(O)n(Cc2ccco2)c1=O	none
COc1ccc(CC(=O)NCC(=O)NC(Cc2ccccc2)C(=O)O)cc1 (centres undefined)	none
O=C(Nc1nc(-c2ccccc2)cs1)c1ccc(Br)o1	CHX counter 32, Shiga toxin inh 107
CN1C(=O)N(c2nnc(C(C)(C)C)s2)C(=O)C1c1ccccc1 (centres undefined)	none
Cc1ccc(/C=N/NC(=O)c2n[nH]c3c2CCCC3)cc1	CHX counter 32.4, Shiga toxin inh 53.4
CC(=O)c1ccc(NC(=O)c2cccc(NC(=O)c3ccccc3)c2)cc1	AmpC detergent inconclusive, CHX counter 23 (no result: Shiga toxin inh)
Cc1ccc(C(=O)NCCNS(=O)(=O)c2ccccc2[N+](=O)[O-])cc1	AmpC detergent inconclusive (no result: Shiga toxin inh)
COC(=O)c1ccc(COC(=O)c2nn(C)c(=O)c3ccccc23)cc1	CHX counter 23
O=S(=O)(NCc1cc(-c2ccc(Cl)cc2)no1)c1ccccc1	none
Cc1nc2sc(-c3ccccc3)cc2c(=O)[nH]1	CHX counter 19
N#C/C(=C\c1ccccc1OCc1ccc(C(=O)O)cc1)c1ccccc1	none
CCCCc1nc2ccccc2[nH]1	none
